This passage reports Potency, Z-AUC and outcome results from PubChem BioAssay (NCATS).

The structures appear in SMILES notation. Values joined by “and” are separate entries in the source; they are usually repeats but may differ in a detail not shown here. Equal values may be shown once. Results filed as inconclusive are left out. Where a structure was tested more than once in an assay, its records may differ in their call. Active and inactive are the calls of the source. Unless noted, calls come from the whole dose curve; as a rule, active = well fitted curve in the direction sought with a large enough effect; inconclusive = small, poorly fitted or top-dose-only effect, or another doubt; inactive = no such curve, though single readings can be large; an effect the other way counts as inactive or inconclusive.

Experiment [1] can be described thus: P-glycoprotein substrates identified in KB-3-1 adenocarcinoma cell line, qHTS therapeutic library screen (AID 1346986). Note: nearly all actives have a fitted effect of over 60% in size.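 Note: potency is the fitted concentration of half-maximal effect; potency is for cytotoxicity meaning loss of cell viability.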 The gist of the method: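 In 1536-well format, 500 cells/well received pinned compound titrations and were incubated 72 h, 5% CO2. Viability was read by CellTiter-Glo; cytotoxic if AC50 < 10 uM and efficacy >50%.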
(In general: In qHTS, concentration-response curves come from the screen itself.)

Experiment [2] has as its system Zika virus NS2B-NS3 protease. The experiment in a line: Primary screen GU AMC qHTS for Zika virus inhibitors (AID 1347154).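 Note: 0% = no-inhibitor control and -100% = no-enzyme control; nearly all actives have a fitted effect of over 70% in size.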 In outline:
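Unlinked Zika NS2B hydrophilic domain–NS3 protease complex at 25 nM in 10 mM Tris-HCl pH 8.0, 0.01% Tween 20, with an AMC peptide substrate. Fluorescence change (340/450 nm) over 15 min at room temperature, normalized to controls, fitted to 4-parameter Hill.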

Experiment [3] can be described thus: Primary qHTS for inhibitors of nuclear receptor binding SET domain protein 2 (NSD2) in an isogenic RCH-ACV NSD2 p.E1099K mutant (9B) (AID 1645876). Note: nearly all actives have a fitted effect of over 70% in size. Note: potency is the fitted concentration of half-maximal effect.
Experiment [4] can be described thus: Primary qHTS for inhibitors of nuclear receptor binding SET domain protein 2 (NSD2) in an RCH-ACV wild type WT cells (2C) (AID 1645877). Note: nearly all actives have a fitted effect of over 70% in size. Note: potency is the fitted concentration of half-maximal effect.
For experiment [5], the target named is Glutathione peroxidase 1 (Homo sapiens) (UniProt P07203). Description: Primary qHTS Assay for Inhibitors of Recombinant Selenoprotein Glutathione Peroxidase 1 (GPX1) (AID 1845191). Note: nearly all actives have a fitted effect of over 65% in size. The gist of the method:
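GR-coupled readout: NADPH consumption tracked by fluorescence, ex 340/em 450 nm, at t=0 and after 15 min at RT. Final mix 10 nM GPX1, 1 mM GSH, 0.5 mM CHP, 0.5 mM NADPH, 100 nM GR, 0.01% BSA, following 30 min enzyme–compound preincubation.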

Experiment [6] can be described thus: P-glycoprotein substrates identified in KB-8-5-11 adenocarcinoma cell line, qHTS therapeutic library screen (AID 1346987). Note: nearly all actives have a fitted effect of over 65% in size. Note: potency is the fitted concentration of half-maximal effect. The gist of the method: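 Luminescence from CellTiter-Glo, read 5 min after addition, quantified survival of KB-8-5-11 (P-gp-overexpressing) cells exposed to compounds for 72 h. AC50 was derived from concentration-response curves.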
Experiment [7] concerns the target Phospholipid hydroperoxide glutathione peroxidase GPX4 (Homo sapiens) (UniProt P36969). The experiment in a line: Primary qHTS Assay for Inhibitors of Recombinant Selenoprotein Glutathione Peroxidase 4 (GPX4) (AID 1845192). Note: series mostly up to about 50 µM; % is set by controls: 0 for no effect and ±100 for the full control effect; nearly all actives have a fitted effect of over 65% in size. To be noted: outcome: dose series up to 50 µM unless noted. The gist of the method: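 Steps: GPX4 plus compound, 30 min RT; add GR/GSH/NADPH master mix; start with cumene hydroperoxide; read 340/450 nm fluorescence at 0 and 15 min. Finals were 200 nM GPX4, 1 mM GSH, 0.5 mM CHP, 0.5 mM NADPH, 100 nM GR.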

A short description of experiment [8]: qHTS drug screen for cell cycle checkpoint inhibitors in PARPi-resistant BRCA-mutant ovarian cancer cell lines. (AID 1963452; calls by dose curve). Conditions: PEO1/OlaR viability, CellTiter-Glo luminescence, 96 h, stronger effect = lower value. In outline: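 PEO1, PEO4 and PEO1/OlaR ovarian cancer cells, 600 per well, exposed 96 h at 37C to a dilution series. Viability read by CellTiter-Glo luminescence, normalized to DMSO and empty wells; activity summarized as Z-AUC.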

The target in experiment [9] is Tyrosine-protein kinase Yes (Homo sapiens) (UniProt P07947). The experiment in a line: qHTS for small molecule inhibitors of Yes1 kinase: Primary Screen (AID 686947). Note: potency is the fitted concentration of half-maximal effect; nearly all actives have a fitted effect of over 60% in size. In outline:
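ADP-Glo luminescence reports ADP formed by 4 nM Yes1 phosphorylating poly(E4Y) (0.3 mg/mL) with 0.1 mM ATP for 60 min at room temperature, following 20 min compound preincubation; normalised between DMSO wells with and without enzyme.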

A short description of experiment [10]: qHTS for small molecule inhibitors of Yes1 kinase: Counter Assay (AID 686950).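 Note: no kinase present so only ADP-Glo detection of a fixed ADP amount is tested; luminescence from ADP-Glo reporting ADP in a fixed ATP and ADP mixture; series mostly up to about 77 µM; 0% = DMSO wells with ATP plus ADP and -100% = ATP-only wells without ADP.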 In outline:
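No kinase present; 0.08 mM ATP + 0.02 mM ADP in 50 mM Tris pH 7.5, 10 mM MgCl2, 150 mM NaCl, 1 mM DTT; 20 min compound preincubation, 60 min RT, ADP-Glo luminescence, normalized to ATP/ADP (max) and ATP-only (min).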

Glutathione peroxidase 1 (Homo sapiens), sequence (P07203 whole entry, looked up): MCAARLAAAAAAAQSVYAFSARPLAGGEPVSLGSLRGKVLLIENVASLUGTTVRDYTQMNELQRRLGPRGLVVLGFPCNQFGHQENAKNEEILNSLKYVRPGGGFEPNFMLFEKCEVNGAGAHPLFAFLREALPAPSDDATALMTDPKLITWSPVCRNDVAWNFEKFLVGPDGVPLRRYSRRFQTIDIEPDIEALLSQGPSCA
Tyrosine-protein kinase Yes (Homo sapiens), sequence (P07947 whole entry, looked up): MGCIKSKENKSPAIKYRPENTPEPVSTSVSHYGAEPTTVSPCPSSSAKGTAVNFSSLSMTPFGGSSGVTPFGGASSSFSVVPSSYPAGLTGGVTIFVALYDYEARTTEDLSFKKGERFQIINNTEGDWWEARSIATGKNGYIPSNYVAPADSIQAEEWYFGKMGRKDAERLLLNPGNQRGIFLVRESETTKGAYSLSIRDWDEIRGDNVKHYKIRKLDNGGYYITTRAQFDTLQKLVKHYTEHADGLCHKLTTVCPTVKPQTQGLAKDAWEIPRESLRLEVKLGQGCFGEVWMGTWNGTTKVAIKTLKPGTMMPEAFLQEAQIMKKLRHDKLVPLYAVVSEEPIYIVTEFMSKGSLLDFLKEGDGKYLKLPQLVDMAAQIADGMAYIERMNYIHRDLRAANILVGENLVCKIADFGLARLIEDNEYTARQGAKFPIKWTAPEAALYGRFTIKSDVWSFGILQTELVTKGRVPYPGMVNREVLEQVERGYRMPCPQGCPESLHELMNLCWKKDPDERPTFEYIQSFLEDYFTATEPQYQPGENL
Phospholipid hydroperoxide glutathione peroxidase GPX4 (Homo sapiens), sequence (P36969 whole entry, looked up): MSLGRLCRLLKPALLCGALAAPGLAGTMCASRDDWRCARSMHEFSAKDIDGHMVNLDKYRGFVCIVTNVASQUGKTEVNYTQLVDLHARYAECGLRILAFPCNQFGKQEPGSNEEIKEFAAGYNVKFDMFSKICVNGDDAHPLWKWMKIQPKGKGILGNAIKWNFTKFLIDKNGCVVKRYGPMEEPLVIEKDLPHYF

As to `Cc1cc(F)c(Nc2ncnc3cc(OCc4ccccc4)ccc23)cc1O`, the Potency entry in experiment [1], in experiment [2] and in experiment [5] was “inactive” each time. The Potency was 3.66 µM (active) in experiment [3] and 3.26 µM (active) in experiment [4].

As for `CCOc1cccc2c1OC(c1ccc(F)cc1)C([N+](=O)[O-])=C2` (stereo not given), the results for the Potency in experiment [1], in [6] and in [3] were 8.2 µM (active), 11.6 µM (active) and 5.8 µM (active), respectively. Moreover, the Potency entry in [5] was “inactive”.

With `CN1CCN(c2nc(C3=C(c4c[nH]c5ccccc45)C(=O)NC3=O)c3ccccc3n2)CC1`, the Potency entry in [1], in experiment [6], in [5] and in [7] was “inactive” each time. For the same molecule, in experiment [3], the Potency was 16.4 µM (active) and 16.6 µM (active). In addition, the Z-AUC was 1.37 (inactive) in experiment [8], 0.875 in [8] (measured here: PEO1 parental Z-AUC) and 0.634 in [8] (measured here: PEO4 Z-AUC).

Turning to `O=C1NC(=NCc2cccs2)S/C1=C/c1ccc2ncccc2c1`, the Potency is 4.11 µM (active) in experiment [1], 3.66 µM (active) in experiment [3] and 2.91 µM (active) in experiment [4]. Moreover, the Potency entry in [5] is “inactive”.

For `COc1ccc(-c2oc3ncnc(N)c3c2-c2ccc(NC(=O)Nc3cc(C(F)(F)F)ccc3F)cc2)cc1`, the Potency is 1.04 µM (active) in [9]; 4.61 µM (active) in experiment [1]; 5.8 µM (active) in [6]; 6.51 µM (active) and inactive in [3]; 10.3 µM (active) and inactive in [4]. In addition, the molecule was called inactive in [10]. Moreover, the Potency entry in experiment [5] was “inactive”.

`CCCn1cnc2c(NCc3ccc(C)s3)nc(N[C@H](CC)CO)nc21`: the Potency entry in experiment [1] and in experiment [5] was “inactive” in each case.
